Screens from PubChem BioAssay.
This is a sample that favours compounds with a hit; in the whole collection about 2.2% have one here.
TDP43 rescue = TDP-43 toxicity inhibition in yeast. TDP-43 expressing yeast growth rescue, BacTiter-Glo, 24 h. Potency, µM (top dose mostly 46.1 µM), inactives show at the top dose growth rescue (activation), usual class: activators. actives 1.8% (n = 410,000). AID 652104; also: % of control where 0% means no effect; nearly all actives have a fitted effect of over 50% in size
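Yeast cells expressing TDP-43 under galactose induction are exposed to compounds for 24 hr at 30 deg C. BacTiter-Glo luminescence measures growth, so protective compounds score as activators.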
Mito fusion act = mitochondrial division inhibition or fusion activation; S. cerevisiae fusion-defective mutant growth rescue, CellTiterGlo 48 h; AID 485298; Potency, µM (series often up to 46.1 µM), for the others: at the highest dose growth rescue (activation), most hits filed as activators; actives 0.23% (n = 320,000); also: % of control where 0% means no effect; nearly all actives have a fitted effect of over 45% in size
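Read-out: ATP-based luminescence (CellTiterGlo, 10 min ambient) reporting growth of fusion-defective ts yeast after 48 hours at 37C on glycerol/ethanol YPEG medium in the presence of compound.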
FUS suppressor = rescues growth of FUS-expressing yeast; S. cerevisiae FUS-expressing, growth rescue, OD600, 24 h; Potency, µM (titrated, usually from 76.6 µM), actives largely listed as activators; actives 0.24% (n = 390,000);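 also: plate controls were DMSO vehicle for no effect and reference control for full effect; nearly all actives have a fitted effect of over 55% in size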
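Yeast FUS proteinopathy model; galactose-induced FUS (2%), starting OD 0.005. Cpds in dilution series, 24hr, 30C, 99% humidity. Abs 600 nm growth. Pos ctrl CP55940 (top 92uM final); neg ctrl DMSO.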
aSyn rescue = inhibitors of alpha-synuclein toxicity in yeast | Yeast expressing alpha-synuclein, growth rescue, BacTiter-Glo, 24 h | Potency, µM (titrated, usually from 46.1 µM), for inactives: at the highest dose growth rescue (activation), usual class: activators | actives 0.14% (n = 370,000); also: % of control where 0% means no effect; nearly all actives have a fitted effect of over 65% in size
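Screening used galactose-induced yeast with toxic alpha-synuclein levels, exposed to compound for 24 hr at 30 deg C. Cell growth, read with BacTiter-Glo luminescence, gave the measured signal.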
Abeta rescue = A-beta toxicity reversal in yeast; yeast expressing A-beta42, growth rescue, OD600, 48 h; response scale: 0% DMSO, 100% iron-clioquinol control; Potency, µM (highest dose often 46.1 µM), most hits filed as activators; actives 0.063% (n = 410,000); also: nearly all actives have a fitted effect of over 55% in size
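Yeast A-beta toxicity model in growth medium with pinned compounds, 48 h at 30 C; growth read as absorbance at 600 nm. Normalized to FeCl3/clioquinol equimolar mix (positive) and DMSO (negative).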
* marks the source's active call; other numbers are inactive results; i = inactive; ? = inconclusive; / = no result shown. Calls follow the shape of the dose curve; as a rule, active = well fitted curve in the direction sought with a large enough effect; inconclusive = small, poorly fitted or top-dose-only effect, or another doubt; inactive = no such curve, though single readings can be large; an effect the other way counts as inactive or inconclusive. Potency is read from the fitted curve at half-maximal effect.

SMILES	TDP43 rescue	Mito fusion act	FUS suppressor	aSyn rescue	Abeta rescue
O=C(Nc1ccc(OC(F)F)cc1)c1nc(S(=O)(=O)Cc2ccccc2F)ncc1Cl	/	/	/	-81.6%	/
C/C=C\C=C\C(=O)Nc1cccc(C2=NOC3(C2)C[C@@H](C(N)=O)N(C(=O)C(c2ccccc2)c2ccccc2)C3)c1 (some centres not stated)	7.9%	29.5%	31.6µM*	3.8%	i
Cc1cccc(N2CCN(C(=O)c3cccc(S(=O)(=O)N4CCCCC4)c3)CC2)c1C	7.08µM*	/	i	6.1%	i
Cc1nc(N2CCOCC2)c2c3c(sc2n1)CCC3	15.0%	7.1%	i	12.7%	i
CN(Cc1nc2ccccc2c(=O)[nH]1)C(=O)c1ccccc1OCc1ccc(Cl)cc1	20µM*	15.8%	i	12.7%	i
O=C(/C=C/c1cn(-c2ccccc2)nc1-c1cccnc1)c1ccco1	12.6µM*	4.9%	i	5.2%	i
Cc1ccc(-c2nc(S(=O)(=O)c3ccc(C)cc3)c(SCC(=O)c3ccccc3)o2)cc1	20.5%	/	i	/	i
CCCCOC(=O)c1cccc(NC(=O)CCC(=O)O)c1	17.1%	-2.0%	i	4.3%	i
Cc1ccc(C=Nc2ccccc2C(N)=O)o1	0.7%	7.8%	i	1.8%	i
O=C(CSc1ccc(F)cc1)NCCSc1ccccc1	12.6µM*	6.5%	i	6.5%	i
CC(C)c1ccc2oc(=O)cc(CN3CCN(c4ccc(F)cc4)CC3)c2c1	14.1µM*	-8.3%	i	7.5%	i
Cc1ccc(NS(=O)(=O)c2cc(C(=O)NCCSc3ccc(C)cc3)ccc2C)cc1	-11.5%	15.1%	i	17.9%	i
CCC1=C[C@@H]2CN(C1)Cc1c([nH]c3ccccc13)[C@@](C(=O)OC)(c1cc3c(cc1OC)N(C)[C@H]1[C@@](O)(C(=O)OC)[C@H](OC(C)=O)[C@]4(CC)C=CCN5CC[C@]31[C@@H]54)C2	/	/	/	1.8%	/
Cc1nc(SCC(=O)Nc2ccc(C)c(Cl)c2)cc(-c2ccccc2)n1	18.0%	/	i	/	i
Cc1cc(C)cc(-n2ccn(CC(=O)Nc3cc(C)ccc3C)c(=O)c2=O)c1	9.8%	/	i	/	i
Brc1ccccc1C1CC(c2ccccc2)=Nc2ccccc2N1 (configuration not stated)	35.5µM*	8.7%	i	-21.1%	i
CC(C)C1Nc2ccc(C(=O)O)cc2C2C=CCC21 (configuration not stated)	17.8µM*	2.5%	i	-0.7%	i
COc1ccc(C2Nc3ccccc3C(=O)N2Cc2ccncc2)cc1COc1ccc(NC(C)=O)cc1 (configuration not stated)	/	/	i	/	/
C=CCNC(=O)c1cnn2c1NC(=C)C=C2C	/	/	/	2.0%	/
COc1ccc2c(C)c(CCC(=O)NCCc3ccc(Cl)cc3)c(=O)oc2c1	22.4µM*	/	i	/	i
CCc1ccccc1S(=O)(=O)Cc1ccc(C(=O)NCCc2ccc(Cl)cc2)o1	35.5µM*	/	?	/	i
CC(=O)c1ccc(NC(=O)c2ccc(-c3ccc(Cl)cc3)o2)cc1	11.2µM*	/	i	/	i
COc1ccc(Cl)cc1NC(=O)N1CCN(c2ccccc2OC)CC1	11.2µM*	4.5%	?	12.9%	i
CCOC(=O)c1c(C)[nH]c(O)c1C=Nc1ccc(C(F)(F)F)cc1	3.16µM*	1.6%	i	-6.1%	i
Cc1ccsc1/C=C/C1=Cc2c(sc(NC(=O)CSc3n[nH]c(N)n3)c2C#N)C(C)(C)C1	-18.7%	3.1%	25.1µM*	-0.1%	i
SMILES	TDP43 rescue	Mito fusion act	FUS suppressor	aSyn rescue	Abeta rescue
N/C(=N\OC(=O)c1ccc(Cl)c(Cl)c1)c1cccnc1	6.31µM*	-9.1%	i	1.5%	i
CCc1ccc(CNC(=O)c2cnc3c(C)cccn3c2=O)cc1	15.8µM*	/	i	/	i
CNC(=S)N1N=C(c2ccc(OC)cc2)CC1c1ccccc1Cl (configuration not stated)	3.16µM*	-6.2%	i	-14.3%	i
Cc1ccc(OCCNC(=O)c2cccc(S(=O)(=O)N3CCN(C)CC3)c2)cc1	6.5%	-4.4%	i	-3.6%	i
Cc1cccc(NC(=S)NNc2cccc(Cl)c2)c1	10.7%	-35.4%	i	12.6%	12.6µM*
O=S(=O)(Nc1ccc(F)cc1Cl)c1ccc(-c2cnc(C3CC3)o2)cc1	35.5µM*	-11.9%	i	?	?
